The text below walks through data of PubChem BioAssay (EPA / NIEHS).

Records with an inconclusive call do not appear. Activity calls are given as the source filed them. The calls were made as follows: active = hit-call score of the fitted dose curve at least 0.9, where 1 is the maximum; inconclusive = response in the unintended direction; inactive = score below 0.9.

This experiment can be described thus: TOX21_p53_BLA_p5_viability: Viability Assessment in the Tox21 HCT-116 p53 Agonism Beta-lactamase Assay, Phase 5 (AID 2283600). From the text:
TOX21_p53_BLA_p5 is a cell-based, single-readout assay that uses HCT116, a human intestinal cell line, […] in a 1536-well plate.TOX21_p53_BLA_p5_viability is an assay readout measuring cellular ATP content and detected with CellTiter-Glo Luciferase-coupled ATP quantitation.TOX21_p53_BLA_p5_viability used a type of viability reporter where loss-of-signal activity can be used to understand changes in the cell viability. Furthermore, this assay endpoint can be referred to as a secondary readout, because this assay has produced multiple assay endpoints where this one serves a viability function. To generalize the intended target to other relatable targets, this assay endpoint is annotated to the cell cycle intended target family, where the subfamily is cytotoxicity.
Thawing Method: Place 14 mL of pre-warmed thaw medium into a 15 mL of conical tub. Remove the vial of cells to be thawed from liquid nitrogen and thaw rapidly by placing at 37C in a water bath with gentle agitation for 1-2 minutes. Decontaminate the vial by wiping with 70% ethanol before opening in a biological safety cabinet. Transfer the vial contents drop-wise into 14 mL of thaw medium in a sterile 15-mL conical tub. Centrifuge cells at 900 rpm for 4 minutes and resuspend in thaw medium. Transfer contents to the T75 tissue culture flask containing Thaw Medium and place flask in a humidified 37C/5% CO2 incubator. Switch to growth medium at first passage.Propagation Method: Aspirate medium, rinse once in DPBS, add 0.25% Trypsin/EDTA and swirl to coat the cell evenly. Add an equal volume of Growth Medium to inactivate Trypsin after 2-3 minutes incubation at 37C. Centrifuge cells at 900 rpm for 4 minutes and resuspend in growth medium. Cell should be passage or fed at least twice a week.Assay Protocol: Harvest cells from culture in growth medium and resuspend in assay medium. 2.2 Dispense 4000 cells/5 uL/well into 1536-well black/clear bottom plates using a Multidrop dispenser. After the cells were incubated at 37C for 5 hours, 23 nL of compounds dissolved in DMSO were transferred to the assay plate by a PinTool resulting in a 217-fold dilution. Incubate the plates for 16 hours at 37C, 5% CO2. Add 1 uL of 6X LiveBLAzer FRET B/G (CCF4-AM) Substrate Mixture to each well using a BioRAPTR dispenser and incubate the plates at room temperature for 2 hours. Measure fluorescence intensity at 460 and 530 nm emission and 405 nm excitation by an Envision detector. Data is expressed as the ratio of 460nm/530nm emissions. Add 4 uL of Cell-titer Glo to each well using BioRAPTR and incubate the plates at room temperature for […]. For cell viability readout that measures cytotoxicity, 4 ul/well of CellTiter-Glo reagent was added into the assay plates using a Flying Reagent Dispenser. After 30 min incubation at room temperature, the luminescence intensity in the plates was measured using a ViewLux plate reader.
On to `CC1(C)C(C(=O)OC(C#N)c2cccc(Oc3ccccc3)c2)C1(C)C` (stereo not given), for which the outcome was inactive.

As to `Nc1c(Cl)c(F)nc(OCC(=O)O)c1Cl`, the call was inactive.

On to `COC(=O)NC(=S)Nc1ccccc1NC(=S)NC(=O)OC`, for which the call was inactive.

For the compound `COP(=S)(OC)Oc1ccc([N+](=O)[O-])c(C)c1`, the call was inactive.

As for `CS(=O)(=O)c1cc(C(F)(F)F)ccc1C(=O)c1cnoc1C1CC1`, the compound was called inactive.

For `O=c1n(Cl)c(=O)n(Cl)c(=O)n1Cl`, the compound was called inactive.

Regarding `CC(C)Oc1cccc(NC(=O)c2ccccc2C(F)(F)F)c1`, the compound was classed as inactive.

`CCCCC(C#N)(Cn1cncn1)c1ccc(Cl)cc1` (stereo not given): the result was inactive.

On to `COCC(=O)N(c1c(C)cccc1C)C(C)C(=O)OC` (stereo not given), for which the compound was classed as inactive.

Take `Nc1cnn(-c2ccccc2)c(=O)c1Cl`: the result was inactive.

Turning to `O=C1C2CC=CCC2C(=O)N1SC(Cl)(Cl)Cl` (stereo not given), the compound was called inactive.

For `CCCCC(O)(Cn1cncn1)c1ccc(Cl)cc1Cl` (stereo not given), the compound was called inactive.

As for `Nc1c(Cl)c(Cl)nc(C(=O)O)c1Cl`, the compound was called inactive.

With `CN/C(=N\[N+](=O)[O-])NCc1cnc(Cl)s1`, the compound was classed as inactive.

For the compound `COC(=O)N(C(=O)N1CO[C@@]2(C(=O)OC)Cc3cc(Cl)ccc3C2=N1)c1ccc(OC(F)(F)F)cc1`, the result was inactive.

Regarding `CN=C=S`, the outcome was inactive.

On to `COCC(C)N(C(=O)CCl)c1c(C)csc1C` (stereo not given), for which the compound was called inactive.

For `CCSC(=O)N1CCCCCC1`, the compound was classed as inactive.

Regarding `Clc1nc(Cl)nc(Nc2ccccc2Cl)n1`, the compound was classed as inactive.

For the compound `CNC(=O)N(C)c1nnc(C(C)(C)C)s1`, the result was inactive.

For the compound `CS(=O)(=O)c1ccc(C(=O)C2C(=O)CCCC2=O)c([N+](=O)[O-])c1`, the result was inactive.

As to `C=CCOC(=O)C(C)(C)OC(=O)c1cc(-n2c(=O)cc(C(F)(F)F)n(C)c2=O)ccc1Cl`, the outcome was inactive.

For `Cc1c(COC(=O)[C@@H]2[C@H](/C=C(\Cl)C(F)(F)F)C2(C)C)cccc1-c1ccccc1`, the result was inactive.

Take `Clc1cccc(C(Cl)(Cl)Cl)n1`: the result was inactive.

In the case of `CC1(C)C(C=C(Cl)Cl)C1C(=O)OC(C#N)c1cccc(Oc2ccccc2)c1` (stereo not given), the outcome was inactive.

On to `CNC(=O)Oc1cccc2ccccc12`, for which the outcome was inactive.

`CC(C)N1C(=O)N(c2ccccc2)CSC1=NC(C)(C)C`: the half-maximal activity concentration (AC50) was 69 µM (active).

Regarding `CO/N=C(/C1=NOCCO1)c1ccccc1Oc1ncnc(Oc2ccccc2Cl)c1F`, the result was inactive.

`CSC(=O)c1c(C(F)F)nc(C(F)(F)F)c(C(=O)SC)c1CC(C)C`: the call was inactive.

For the compound `CC(C)NC(=O)N1CC(=O)N(c2cc(Cl)cc(Cl)c2)C1=O`, the call was inactive.

Regarding `CCC(C)n1c(=O)[nH]c(C)c(Br)c1=O` (stereo not given), the compound was called inactive.

On to `Cc1ccc(N=CN(C)C=Nc2ccc(C)cc2C)c(C)c1`, for which the outcome was inactive.

Regarding `COc1ccc(-c2ccccc2)cc1NNC(=O)OC(C)C`, the compound was classed as inactive.

With `CCCN(CC)CC1COC2(CCC(C(C)(C)C)CC2)O1` (stereo not given), the compound was classed as inactive.

`CCCCOCN(C(=O)CCl)c1c(CC)cccc1CC`: the outcome was inactive.

For `CC(C)(C)C(=O)C(Oc1ccc(Cl)cc1)n1cncn1` (stereo not given), the result was inactive.

As for `COP(=S)(OC)SCn1nnc2ccccc2c1=O`, the compound was called inactive.

For the compound `OC(c1ccc(Cl)cc1)(c1ccc(Cl)cc1)C(Cl)(Cl)Cl`, the AC50 was 71 µM (active).

For the compound `CCOP(=O)(OCC)Oc1nc(Cl)c(Cl)cc1Cl`, the call was inactive.

With `CCOc1nc(C(Cl)(Cl)Cl)ns1`, the outcome was inactive.

What is called AC50 is the midpoint of the concentration-response curve, whichever way the signal moves.
